Data on twelve compounds can be found in PubChem BioAssay (NCI).

The panel holds about 83,000 compounds, 20% with a hit somewhere; the sample as a whole holds those more often.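 Percent growth is the endpoint: 0 to 100 indicates growth inhibition (40 means 60% inhibition), 0 means no net growth, and negative values indicate cell death.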 Unmarked numbers belong to inactive results. Activity calls are given as the source filed them. How the source made its calls: active means growth percent below 10; inactive means the rest.

Experiment in all cases: NCI-60 one-dose screen, 48 h (100 = growth as untreated, 0 = no growth, -100 = all killed)
What all share (conditions): 10 µM unless noted

Test [1] has as its system NCI-H23 lung.
Test [2] deals with NCI-H226 lung.
For test [3], the system named is NCI-H322M lung.
For test [4], the system named is HOP-62 NSCLC.
Test [5] relates to NCI-H460 lung.
The test system of test [6] is HOP-92 NSCLC.
Test [7] deals with NCI-H522 lung.
The test system of test [8] is A549/ATCC NSCLC.
Test [9] concerns 786-0 renal.
The subject of test [10] is COLO 205 colon.

Regarding `CC1SC(c2ccc(N(C)C)cc2)N(NC(=O)C(O)(c2ccccc2)c2ccccc2)C1=O` (stereo not given), the growth in test [1] was 98.5%; in [2], 105%; in [3], 81%; in [4] it was 97.1%; in test [5] it was 144%; in test [6], 74.6%. In addition, the growth in test [7] was 84.6%; in [8], 79.6%; in test [9], 97.7%; in test [10], 102%.
Turning to `Cc1nc2ccccc2n1C(=O)C[C@@H]1NC(=S)NC1=O`, the growth in [1] was 95.5%; in [2], 92.4%; in test [3], 96%; in [4] it was 93.2%; in [5], 104%; in test [6] it was 123%. Besides, the growth in test [7] is 96.8%; in test [8], 93.1%; in test [9] it was 101%; in test [10] it was 98.9%.
As for `COc1cc2c(cc1O)CC[C@@H]1[C@@H]2CC[C@]2(C)[C@@H](NCCN(C)C)CC[C@@H]12`, the growth in test [1] is -77.2% (active); in test [2] it was -86.2% (active); in test [3], -91.6% (active); in test [4], -76.3% (active); in [5] it was -84.7% (active); in [6] it was -81.7% (active). Besides, the growth in test [7] is -94.3% (active); in [8], -81.6% (active); in [9], -84.3% (active); in [10], -71% (active).
In the case of `COc1ccc(S(=O)(=O)N2CCN(C)CC2)cc1NC(=O)c1[nH]c(C)c2c1CCCCC2=O`, the growth in [1] was 66.9%; in test [2], 61.7%; in test [3], 59.9%; in test [4], 43.4%; in test [5], 73.3%; in [6] it was 34.6%. In addition, the growth was 50.1% in test [7], 62.3% in test [8], 58.6% in [9] and 33.1% in test [10].
For `O=C(Oc1cccnc1)c1ccsc1Nc1ccnc(C(F)(F)F)c1`, the growth in [1] is 35.4%; in [2] it was 98.6%; in [3], 104%; in test [4], 96%; in [5] it was 105%; in test [6] it was 44.6%. Moreover, the growth is 44.8% in test [7], 98.2% in test [8], 108% in test [9] and 101% in [10].
As to `O=C1c2cccc3cccc(c23)C(=O)N1CCCCCN1CCN(CCCCCOc2ccc(-c3nc4ccc(N5CCOCC5)cc4[nH]3)cc2)CC1`, the growth in test [1] was 98.9%; in [2], 78.9%; in test [3] it was 103%; in [4], 97.4%; in test [5], 27.5%; in test [6], 49.2%. Besides, the growth in [7] was 73.7%; in test [8], 21.3%; in test [9] it was 109%; in test [10], 96.5%.
As to `CSc1nc(NCCO)c(C#N)c(-c2cccc([N+](=O)[O-])c2)n1`, the growth in [1] is 99.5%; in test [2] it was 93.1%; in test [3], 102%; in test [4] it was 91.6%; in test [5], 101%; in test [6], 79.4%. Moreover, the growth is 92.3% in [7], 105% in test [8], 100% in [9] and 116% in test [10].
As to `COc1ccc(SC2c3ccc(C)cc3Oc3nc(N)c(C#N)c(N)c32)cc1` (stereo not given), the growth in test [1] is -43.8% (active); in [2], -63.9% (active); in test [3], 5.34% (active); in test [4], -10.6% (active); in test [5], -49.6% (active); in test [6], -56.7% (active). Also, the growth in [7] was -90.3% (active); in test [8], 19.9%; in test [9], -95.4% (active); in [10] it was -66.5% (active).
Regarding `COC(=O)[C@]12CCC(C)(C)C[C@H]1[C@H]1C(=O)C[C@@H]3[C@@]4(C)c5c([nH]c6ccccc6c5=O)C(C)(C)[C@@H]4CC[C@@]3(C)[C@]1(C)CC2`, the growth in test [1] is 65.8%; in test [2], 65.7%; in [3], 90.4%; in test [4], 85.5%; in [5], 66.8%; in [6], 85.8%. Also, the growth in test [7] was 45.1%; in test [8] it was 34.8%; in test [9], 86.3%; in test [10], 77.5%.
As to `Cc1ccc2c(C(C[N+](=O)[O-])c3ccco3)c(-c3ccccc3)[nH]c2c1` (stereo not given), the growth is 51.3% in test [1]; 46.5% in test [2]; 53.3% in test [3]; 24% in test [4]; 13.9% in test [5]; 39.9% in test [6]. Besides, the growth in [7] is -11.7% (active); in test [8] it was 33.3%; in test [9], 31.2%; in [10], 21.8%.
For `COc1cc(/C=C/C(=O)c2ccc(O)c(CN3CCN(c4cc5c(cc4F)c(=O)c(C(=O)O)cn5C4CC4)CC3)c2)cc(OC)c1OC`, the growth in test [1] is 42.8%; in [2], 76.9%; in [3], 30%; in [4], 72.3%; in test [5], 34.8%; in test [6], 81.2%. The growth in test [7] was 27.6%; in [8] it was 43.1%; in test [9], 49.8%; in test [10], 106%.
Regarding `CN(Cc1cc(Cl)cc(Cl)c1O)Cc1cc(Cl)cc(Cl)c1O`, the growth in test [1] was 76.9%; in [2], 71.5%; in test [3] it was 54.9%; in test [4], 54.6%; in [5], 45.6%; in test [6], 92.5%. Moreover, the growth in test [7] was 72.2%; in test [8], 61.2%; in test [9] it was 94.7%; in test [10] it was 99.5%.
